Values joined by “and” are separate entries in the source; they are usually repeats but may differ in a detail not shown here. Identical values can stand only once. Out of some 5,500 compounds screened, about 2,000 (36%) were called active. Another 18% or so got no clear call; they are omitted. Cut-off read from the data, not from the text of the source: active = normalized growth mostly below about 0.91 (no sharp cut-off); inconclusive = no clear call, values can overlap the other calls; inactive = mostly above about 0.92. Some of the results follow.
Test: chemical genetic growth profiling, strain panel (AID 1159580);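 note: tested at 20 µM; growth read once vehicle control cultures reached saturation at 30 °C; 1 = growth at the plate median or of vehicle wells; lower values mean less growth of the strain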
Conditions: S. cerevisiae deletion strains, growth OD

Measured: normalized growth

CC(=O)N=c1sc(S(N)(=O)=O)nn1C
inactive: locus YAL013W, strain DEP1, hits give low values 1.01 | locus YAL021C, strain ccr4, hits give low values 1.01 | locus YAL026C, strain drs2, hits give low values 1.01 | locus YAL030W, strain snc1, hits give low values 1 | locus YBL061C, strain skt5, hits give low values 1.01 | locus YBR009C, strain hhf1, hits give low values 1 | locus YBR021W, strain FUR4, hits give low values 1.02 | locus YBR023C, strain chs3, hits give low values 1.01 | locus YBR171W, strain sec66, hits give low values 1.03 | locus YBR229C, strain ROT2, hits give low values 1.01 | locus YBR231C, strain swc5, hits give low values 1.02 | locus YBR279W, strain paf1, hits give low values 1.01 | locus YCL011C, strain gbp2, hits give low values 1.01 | locus YCL016C, strain dcc1, hits give low values 1.01 | locus YCL029C, strain bik1, hits give low values 0.995 | locus YCL061C, strain MRC1, hits give low values 1.01 | locus YCL069W, strain vba3, hits give low values 1.01 | locus YCR088W, strain abp1, hits give low values 1.01 | locus YDL005C, strain med2, hits give low values 1.01 | locus YDL035C, strain GPR1, hits give low values 1.03 | locus YDL040C, strain nat1, hits give low values 0.999 | locus YDL074C, strain BRE1, hits give low values 0.995 | locus YDL101C, strain DUN1, hits give low values 1.01 | locus YDL134C, strain PPH21, hits give low values 1.02 | locus YDL185W, strain tfp1, hits give low values 1.01 | locus YDL192W, strain arf1, hits give low values 1.01 | locus YDR001C, strain nth1, hits give low values 1 | locus YDR069C, strain doa4, hits give low values 1.01 | locus YDR101C, strain arx1, hits give low values 1 | locus YDR137W, strain rgp1, hits give low values 1.04 | locus YDR150W, strain NUM1, hits give low values 1 | locus YDR159W, strain sac3, hits give low values 0.998 | locus YDR162C, strain NBP2, hits give low values 1.02 | locus YDR195W, strain ref2 0.991 | locus YDR297W, strain sur2, hits give low values 1 | locus YDR318W, strain mcm21, hits give low values 1.02 | locus YDR334W, strain swr1, hits give low values 1.01 | locus YDR335W, strain msn5, hits give low values 1.01 | locus YDR388W, hits give low values 1.01 | locus YDR392W, strain spt3, hits give low values 1.02 | locus YDR502C, strain sam2, hits give low values 0.998 | locus YEL003W, strain gim4, hits give low values 1.01 | locus YEL037C, strain rad23, hits give low values 1 | locus YEL061C, strain CIN8 (second series), hits give low values 1.01 | locus YEL061C, strain CIN8, hits give low values 1 | locus YER015W, strain faa2, hits give low values 0.989 | locus YER016W, strain bim1, hits give low values 1.01 | locus YER110C, hits give low values 1.02 | locus YER111C, strain swi4, hits give low values 0.994 | locus YER155C, strain BEM2 (second series), hits give low values 1.02 | locus YER155C, strain BEM2, hits give low values 1 | locus YER167W, strain BCK2, hits give low values 1.02 | locus YFR010W, strain ubp6, hits give low values 1.02 | locus YGL078C, strain dbp3, hits give low values 1 | locus YGL086W, strain mad1, hits give low values 0.998 | locus YGL167C, strain pmr1, hits give low values 1.01 | locus YGL173C, strain kem1, hits give low values 1.01 | locus YGL227W, strain vid30, hits give low values 1.01 | locus YGL240W, strain doc1, hits give low values 1.03 | locus YGL248W, strain PDE1, hits give low values 0.997 | locus YGL253W, strain hxk2, hits give low values 1.02 | locus YGR135W, strain pre9, hits give low values 1.06 | locus YGR252W, strain gcn5, hits give low values 1.01 | locus YHR013C, strain ard1, hits give low values 1.03 | locus YHR027C, strain rpn1, hits give low values 1.02 | locus YHR030C, strain SLT2, hits give low values 1 and 1.06 | locus YHR079C, strain IRE1 (second series), hits give low values 1.01 | locus YHR079C, strain IRE1, hits give low values 1.06 | locus YHR094C, strain hxt1, hits give low values 1.01 | locus YHR129C, strain ARP1, hits give low values 1.02 | locus YHR142W, strain chs7, hits give low values 1.02 | locus YHR200W, strain rpn10, hits give low values 1.01 | locus YIL066C, strain RNR3, hits give low values 1 | locus YIL073C, strain SPO22, hits give low values 1.07 | locus YIL125W, strain kgd1, hits give low values 0.997 | locus YIR030C, strain dcg1, hits give low values 0.996 | locus YJL092W, strain hpr5, hits give low values 1.02 | locus YJL095W, strain BCK1 (second series), hits give low values 1.01 | locus YJL095W, strain BCK1, hits give low values 0.989 and 1.05 | locus YJL115W, strain asf1, hits give low values 1.01 | locus YJL129C, strain trk1, hits give low values 1 | locus YJL134W, strain LCB3, hits give low values 1.01 | locus YJL154C, strain vps35, hits give low values 1 | locus YJL164C, strain tpk1, hits give low values 1.01 | locus YJL166W, strain qcr8, hits give low values 0.998 | locus YJL168C, strain set2, hits give low values 1.01 | locus YJL187C, strain SWE1 (second series), hits give low values 0.984 | locus YJL187C, strain SWE1, hits give low values 1.01 | locus YJR043C, strain POL32, hits give low values 0.986 | locus YJR066W, strain TOR1, hits give low values 0.984

Source: PubChem BioAssay AID1159580 (chemical genetic matrix, 2015)
